Measured values taken from PubChem BioAssay (Tox21).
Results filed as inconclusive are left out. Active and inactive are the calls of the source. Calls come from the whole dose curve; as a rule, active = well fitted curve in the direction sought with a large enough effect in the repeat runs; inconclusive = weak or mixed curves; inactive = no such curve, though single readings can be large; an effect the other way counts as inactive or inconclusive.

Assays:
[1] = Human pregnane X receptor (PXR) small molecule agonists, qHTS cell viability counter screen (AID 1346977); note: nearly all actives have a fitted effect of over 50% in size; note: potency is the fitted concentration of half-maximal effect
How it was run: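 Measures live-cell protease fluorescence (CellTiter-Fluor) in PXR-Luc HepG2 cells treated 24hr with compounds at 37C. Cells had 5hr to attach before pin transfer of DMSO solutions.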

[2] = Caspase-3/7 induction in HepG2 cells by small molecules, qHTS assay (AID 1346978); note: nearly all actives have a fitted effect of over 15% in size; note: potency is the fitted concentration of half-maximal effect
How it was run: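 Wild-type HepG2 cells, 2,000/well, settled 5 hr at 37 C and 5% CO2, then compound-treated for 17 hr; caspase-3/7 activity read by luminescent Caspase-Glo 3/7 after 30 min at room temperature.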

[3] = Caspase-3/7 induction in CHO-K1 cells by small molecules, qHTS cell viability counter screen (AID 1346979); note: nearly all actives have a fitted effect of over 35% in size; note: potency is the fitted concentration of half-maximal effect
How it was run: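 In the same wells as the caspase read, viability of compound-treated wild-type CHO-K1 cells was assessed using CellTiter-Fluor, added after 16hr at 37C and measured by fluorescence following 1hr further incubation.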

[4] = Caspase-3/7 induction in HepG2 cells by small molecules, qHTS cell viability counter screen (AID 1346981); note: nearly all actives have a fitted effect of over 30% in size; note: potency is the fitted concentration of half-maximal effect
How it was run: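 Cell viability is measured as a cytotoxicity counter screen alongside the Caspase-Glo 3/7 readout in identical wells. Wild-type HepG2 cells are treated with test compounds for 16 hr at 37 C before CellTiter-Fluor addition and a 1-hr incubation.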

[5] = target: Nuclear receptor subfamily 1 group I member 2 (Homo sapiens) (UniProt O75469); test: Human pregnane X receptor (PXR) small molecule agonists, qHTS assay (AID 1346982); note: nearly all actives have a fitted effect of over 35% in size; note: potency is the fitted concentration of half-maximal effect
How it was run: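 Cells: HepG2 stably carrying PXR-Luc. Medium held 5% charcoal-stripped FBS. Compounds in DMSO added after 5 hr plating, incubated 24 hr, then luminescence quantified with ONE-Glo.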

[6] = target: Nuclear receptor subfamily 1 group I member 2 (Homo sapiens) (UniProt O75469); test: CYP3A4 induction through human pregnane X receptor (PXR) by small molecules, qHTS assay (AID 1346984); note: nearly all actives have a fitted effect of over 40% in size
How it was run: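 Quantitative HTS in DPX-2 cells, i.e. HepG2 transfected with PXR response element and CYP3A4-promoter luciferase. Compounds in DMSO incubated 24hr at 37C; then P450-Glo CYP3A4 substrate, 3uM final, 3hr; One-Glo luminescence.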

[7] = target: Nuclear receptor subfamily 1 group I member 2 (Homo sapiens) (UniProt O75469); test: Human pregnane X receptor (PXR) activation by small molecules, qHTS assay (AID 1346985); note: nearly all actives have a fitted effect of over 40% in size; note: potency is the fitted concentration of half-maximal effect
How it was run: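 DPX-2 cells (HepG2 co-transfected with a PXR response element and a CYP3A4-promoter luciferase construct) were seeded at 2,000 per well, rested 5 hr at 37C, then exposed to DMSO-dissolved compounds for 24 hr. Activation was read as luciferase luminescence.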

[8] = target: Cytochrome P450 2C19 (Homo sapiens) (UniProt P33261); test: Cytochrome P450 Family 2 Subfamily C Member 19 (CYP2C19) small molecule antagonists: luciferase reporter qHTS assay (AID 1671197); note: nearly all actives have a fitted effect of over 65% in size; note: potency is the fitted concentration of half-maximal effect
How it was run: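 First, compounds are pinned into enzyme-substrate mix and held 10 min at room temperature. Second, NADPH regeneration solution is added and plates incubate 1 h at 37C. Third, detection reagent is added and luminescence read after 20 min.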

[9] = target: Cytochrome P450 2C9 (Homo sapiens) (UniProt P11712); test: Cytochrome P450 Family 2 Subfamily C Member 9 (CYP2C9) small molecule antagonists: luciferase reporter qHTS assay (AID 1671198); note: nearly all actives have a fitted effect of over 50% in size; note: potency is the fitted concentration of half-maximal effect
How it was run: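 P450-Glo proluciferin substrate with CYP2C9 enzyme; 10 min RT preincubation, then NADPH regeneration 1 h at 37C; luciferin detection reagent 20 min RT, luminescence in relative luminescence units.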

[10] = target: Cytochrome P450 1A2 (Homo sapiens) (UniProt P05177); test: Cytochrome P450 Family 1 Subfamily A Member 2 (CYP1A2) small molecule antagonists: luciferase reporter qHTS assay (AID 1671199); note: nearly all actives have a fitted effect of over 50% in size; note: potency is the fitted concentration of half-maximal effect
How it was run: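 Compounds were incubated with CYP1A2 and a luminogenic proluciferin substrate for 10 min at room temperature before the reaction was started with NADPH regeneration solution. After 1 h, detection reagent was added and light output, proportional to CYP activity, was recorded.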

[11] = target: Voltage-gated inwardly rectifying potassium channel KCNH2 (Homo sapiens) (UniProt Q12809); test: Human Ether-a-go-go-Related Gene (hERG) channel small molecule antagonists: fluorescence cell-based qHTS assay (AID 1671200); note: nearly all actives have a fitted effect of over 50% in size; note: potency is the fitted concentration of half-maximal effect
How it was run: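 Quantitative HTS in hERG-U2OS cells: thallium entry through the channel reports activity, read as continuous 480/540 nm fluorescence over 2 min after stimulus addition.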

[12] = Caspase-3/7 induction in CHO-K1 cells by small molecules, qHTS assay (AID 1346980); note: nearly all actives have a fitted effect of over 15% in size
How it was run: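 Wild-type CHO-K1 cells exposed to compounds for 17hr at 37 C, 5% CO2. Caspase-3/7 activity then measured by Caspase-Glo 3/7 luminescence after 30min at room temperature.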

[13] = target: Cytochrome P450 2D6 (Homo sapiens) (UniProt P10635); test: Cytochrome P450 Family 2 Subfamily D Member 6 (CYP2D6) small molecule antagonists: luciferase reporter qHTS assay (AID 1671196); note: nearly all actives have a fitted effect of over 50% in size; note: potency is the fitted concentration of half-maximal effect
How it was run: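 Enzyme and proluciferin substrate were first combined with test chemical for 10 min at room temperature. Adding NADPH regeneration solution started a 1 h reaction, stopped with luciferin detection reagent and read by luminescence 20 min later.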

[14] = target: Cytochrome P450 3A4 (Homo sapiens) (UniProt P08684); test: Cytochrome P450 Family 3 Subfamily A Member 4 (CYP3A4) small molecule antagonists: luciferase reporter qHTS assay (AID 1671201); note: nearly all actives have a fitted effect of over 50% in size; note: potency is the fitted concentration of half-maximal effect
How it was run: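 Inhibition of CYP3A4 is measured as loss of light: the enzyme converts a proluciferin substrate to luciferin, detected luminescently. Reaction ran 1 h at room temperature with NADPH regeneration after a 10 min compound preincubation.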

[15] = target: Nuclear receptor subfamily 1 group I member 2 (Rattus norvegicus) (UniProt Q9R1A7); test: Rat pregnane X receptor (rPXR) activation by small molecules, qHTS assay (AID 1346983); settings: rPXR luciferase reporter cells, One-Glo luminescence, 24 h; max activation: stronger effect = higher value; note: nearly all actives have a fitted effect of over 20% in size
How it was run: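 Cell-based rPXR activation assay: rPXR cells, 2,000 per well, rested 5hr at 37 C, then exposed to compounds in DMSO for 24 hr at 37 C. Luciferase activity read by One-Glo luminescence after 30 min at room temperature.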
% is set by controls: 0 for no effect and ±100 for the full control effect.

Chain of Cytochrome P450 2C19 (Homo sapiens) (P33261 whole entry, looked up): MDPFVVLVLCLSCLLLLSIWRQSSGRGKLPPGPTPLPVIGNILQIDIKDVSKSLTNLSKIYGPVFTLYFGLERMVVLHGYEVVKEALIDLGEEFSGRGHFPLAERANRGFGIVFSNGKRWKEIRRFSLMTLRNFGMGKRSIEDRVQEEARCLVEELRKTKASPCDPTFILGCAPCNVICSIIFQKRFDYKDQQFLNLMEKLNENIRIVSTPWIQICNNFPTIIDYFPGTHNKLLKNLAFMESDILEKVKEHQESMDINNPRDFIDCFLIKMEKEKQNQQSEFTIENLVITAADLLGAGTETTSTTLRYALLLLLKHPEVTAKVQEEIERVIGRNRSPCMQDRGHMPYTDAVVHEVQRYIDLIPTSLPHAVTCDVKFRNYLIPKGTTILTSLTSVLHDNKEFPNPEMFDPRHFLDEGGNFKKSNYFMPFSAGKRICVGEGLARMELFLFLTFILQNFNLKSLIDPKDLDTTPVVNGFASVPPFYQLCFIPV
Chain of Cytochrome P450 1A2 (Homo sapiens) (P05177 whole entry, looked up): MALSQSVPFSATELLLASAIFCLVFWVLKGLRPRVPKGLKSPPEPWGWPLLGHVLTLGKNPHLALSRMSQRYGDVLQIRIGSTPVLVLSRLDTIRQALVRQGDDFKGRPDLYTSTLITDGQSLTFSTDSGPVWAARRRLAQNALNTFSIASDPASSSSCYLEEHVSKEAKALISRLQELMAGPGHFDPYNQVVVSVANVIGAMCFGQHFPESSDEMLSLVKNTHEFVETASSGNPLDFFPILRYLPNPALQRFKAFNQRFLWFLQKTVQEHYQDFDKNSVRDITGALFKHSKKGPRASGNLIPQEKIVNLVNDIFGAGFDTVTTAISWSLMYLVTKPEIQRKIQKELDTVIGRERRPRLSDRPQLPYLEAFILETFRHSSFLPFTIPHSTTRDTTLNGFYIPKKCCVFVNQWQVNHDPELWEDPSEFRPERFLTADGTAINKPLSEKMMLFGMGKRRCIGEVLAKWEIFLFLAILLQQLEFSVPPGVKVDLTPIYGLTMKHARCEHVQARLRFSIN
Chain of Voltage-gated inwardly rectifying potassium channel KCNH2 (Homo sapiens) (Q12809 whole entry, looked up): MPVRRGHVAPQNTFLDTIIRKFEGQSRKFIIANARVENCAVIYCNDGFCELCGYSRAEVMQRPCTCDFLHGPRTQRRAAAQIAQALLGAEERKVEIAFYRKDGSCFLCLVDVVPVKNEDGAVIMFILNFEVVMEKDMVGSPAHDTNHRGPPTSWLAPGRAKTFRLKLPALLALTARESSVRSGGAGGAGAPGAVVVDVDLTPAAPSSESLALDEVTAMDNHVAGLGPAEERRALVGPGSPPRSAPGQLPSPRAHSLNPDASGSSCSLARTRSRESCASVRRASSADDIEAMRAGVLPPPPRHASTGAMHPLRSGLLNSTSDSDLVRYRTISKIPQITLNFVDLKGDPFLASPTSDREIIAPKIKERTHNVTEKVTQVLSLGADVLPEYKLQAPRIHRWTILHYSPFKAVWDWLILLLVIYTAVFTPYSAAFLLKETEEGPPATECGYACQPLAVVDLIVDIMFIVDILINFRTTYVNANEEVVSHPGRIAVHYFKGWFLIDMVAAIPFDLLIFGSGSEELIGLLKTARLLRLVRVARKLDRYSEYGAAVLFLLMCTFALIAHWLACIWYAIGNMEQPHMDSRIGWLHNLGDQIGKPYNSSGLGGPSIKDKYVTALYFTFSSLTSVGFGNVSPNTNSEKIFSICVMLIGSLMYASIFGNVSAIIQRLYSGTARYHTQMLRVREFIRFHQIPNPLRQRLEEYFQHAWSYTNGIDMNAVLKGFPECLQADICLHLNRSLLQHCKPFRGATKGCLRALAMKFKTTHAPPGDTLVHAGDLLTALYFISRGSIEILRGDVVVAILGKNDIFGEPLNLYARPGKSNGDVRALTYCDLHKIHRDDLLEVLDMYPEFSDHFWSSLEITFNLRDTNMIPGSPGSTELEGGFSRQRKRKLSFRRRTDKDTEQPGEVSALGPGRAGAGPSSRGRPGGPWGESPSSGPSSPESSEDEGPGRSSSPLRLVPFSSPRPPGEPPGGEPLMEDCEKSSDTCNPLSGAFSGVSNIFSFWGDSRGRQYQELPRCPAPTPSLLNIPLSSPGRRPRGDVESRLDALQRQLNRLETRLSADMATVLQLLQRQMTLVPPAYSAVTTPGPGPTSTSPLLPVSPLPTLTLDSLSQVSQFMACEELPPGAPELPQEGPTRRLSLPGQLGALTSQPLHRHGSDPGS
Chain of Cytochrome P450 2D6 (Homo sapiens) (P10635 whole entry, looked up): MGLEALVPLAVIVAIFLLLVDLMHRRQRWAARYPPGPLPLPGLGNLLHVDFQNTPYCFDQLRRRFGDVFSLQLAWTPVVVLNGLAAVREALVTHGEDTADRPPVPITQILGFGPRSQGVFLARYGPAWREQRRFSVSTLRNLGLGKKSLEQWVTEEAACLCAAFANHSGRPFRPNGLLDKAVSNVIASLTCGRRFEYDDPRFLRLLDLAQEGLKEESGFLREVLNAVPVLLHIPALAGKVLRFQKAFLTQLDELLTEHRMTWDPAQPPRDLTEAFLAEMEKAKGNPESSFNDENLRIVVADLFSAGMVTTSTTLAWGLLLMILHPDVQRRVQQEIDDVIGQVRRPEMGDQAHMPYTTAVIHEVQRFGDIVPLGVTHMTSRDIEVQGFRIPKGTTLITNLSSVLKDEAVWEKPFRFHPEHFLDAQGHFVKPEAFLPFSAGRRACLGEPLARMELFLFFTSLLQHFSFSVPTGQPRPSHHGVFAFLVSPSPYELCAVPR
Chain of Nuclear receptor subfamily 1 group I member 2 (Homo sapiens) (O75469 whole entry, looked up): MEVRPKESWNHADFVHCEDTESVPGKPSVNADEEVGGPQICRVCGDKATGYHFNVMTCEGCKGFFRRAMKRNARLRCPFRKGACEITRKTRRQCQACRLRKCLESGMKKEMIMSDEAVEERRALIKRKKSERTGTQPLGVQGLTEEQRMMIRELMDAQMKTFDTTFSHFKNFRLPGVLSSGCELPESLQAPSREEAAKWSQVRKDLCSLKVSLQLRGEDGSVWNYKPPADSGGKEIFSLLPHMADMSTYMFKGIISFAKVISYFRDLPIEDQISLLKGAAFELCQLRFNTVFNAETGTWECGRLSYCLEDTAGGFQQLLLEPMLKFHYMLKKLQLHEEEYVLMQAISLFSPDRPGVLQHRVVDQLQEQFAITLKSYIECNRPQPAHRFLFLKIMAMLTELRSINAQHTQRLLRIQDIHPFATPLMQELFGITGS
Chain of Cytochrome P450 3A4 (Homo sapiens) (P08684 whole entry, looked up): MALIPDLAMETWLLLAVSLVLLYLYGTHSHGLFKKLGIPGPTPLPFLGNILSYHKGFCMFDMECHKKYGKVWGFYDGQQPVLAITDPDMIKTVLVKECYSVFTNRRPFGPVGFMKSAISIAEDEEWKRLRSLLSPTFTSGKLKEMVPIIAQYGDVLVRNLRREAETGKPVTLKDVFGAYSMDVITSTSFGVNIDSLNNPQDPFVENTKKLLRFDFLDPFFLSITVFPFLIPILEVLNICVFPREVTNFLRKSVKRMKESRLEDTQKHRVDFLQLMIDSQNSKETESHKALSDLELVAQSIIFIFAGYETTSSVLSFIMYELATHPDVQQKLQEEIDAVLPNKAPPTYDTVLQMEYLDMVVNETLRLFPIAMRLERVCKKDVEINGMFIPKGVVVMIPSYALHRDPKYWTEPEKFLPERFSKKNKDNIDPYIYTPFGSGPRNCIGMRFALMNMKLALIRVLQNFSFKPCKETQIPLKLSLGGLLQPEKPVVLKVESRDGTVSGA
Chain of Cytochrome P450 2C9 (Homo sapiens) (P11712 whole entry, looked up): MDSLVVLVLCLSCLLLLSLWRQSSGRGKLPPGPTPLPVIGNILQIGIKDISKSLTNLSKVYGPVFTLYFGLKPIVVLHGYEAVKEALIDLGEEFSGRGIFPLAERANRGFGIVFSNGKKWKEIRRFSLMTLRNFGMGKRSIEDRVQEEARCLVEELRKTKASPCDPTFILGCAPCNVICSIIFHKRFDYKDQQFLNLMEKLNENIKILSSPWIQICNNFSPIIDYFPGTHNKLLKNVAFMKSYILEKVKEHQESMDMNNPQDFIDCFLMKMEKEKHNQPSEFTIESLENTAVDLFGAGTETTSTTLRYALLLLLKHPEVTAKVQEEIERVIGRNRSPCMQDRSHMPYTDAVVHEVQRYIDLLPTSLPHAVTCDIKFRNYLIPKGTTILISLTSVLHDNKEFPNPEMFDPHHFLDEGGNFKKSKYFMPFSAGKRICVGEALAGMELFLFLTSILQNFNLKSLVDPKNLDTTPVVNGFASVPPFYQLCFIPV
Chain of Nuclear receptor subfamily 1 group I member 2 (Rattus norvegicus) (Q9R1A7 whole entry, looked up): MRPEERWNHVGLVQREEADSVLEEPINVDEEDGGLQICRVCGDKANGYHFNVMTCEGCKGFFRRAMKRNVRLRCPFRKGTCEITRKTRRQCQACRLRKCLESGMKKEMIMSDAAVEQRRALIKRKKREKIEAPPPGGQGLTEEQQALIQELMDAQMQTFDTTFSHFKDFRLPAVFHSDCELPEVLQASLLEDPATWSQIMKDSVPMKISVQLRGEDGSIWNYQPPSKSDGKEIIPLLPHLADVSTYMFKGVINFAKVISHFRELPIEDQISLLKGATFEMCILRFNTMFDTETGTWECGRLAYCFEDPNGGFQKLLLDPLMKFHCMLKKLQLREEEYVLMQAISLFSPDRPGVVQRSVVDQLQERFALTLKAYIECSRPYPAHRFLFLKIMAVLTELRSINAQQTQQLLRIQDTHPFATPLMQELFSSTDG

CCCCC1C(=O)N(c2ccccc2)N(c2ccc(O)cc2)C1=O (centres undefined)
active: Potency [1] 26.6 µM | Potency [3] 3.76 µM | Potency [4] 29.8 µM | Potency [5] 11.9 µM | Potency [8] 17.4 µM | Potency [9] 9.77 µM
inactive: Potency [2] | Potency [6] | Potency [7] | Potency [10] | Potency [11]

CC(=O)Nc1ccc(N)cc1
inactive: Potency [1] | Potency [2] | Potency [3] | outcome [12] | Potency [4] | Potency [8] | Potency [11]
active: Potency [13] 40.5 µM | Potency [10] 40.5 µM | Potency [14] 28.7 µM

NC(=O)N(O)[C@@H]1C=C[C@H](Oc2cccc(Oc3ccc(F)cc3)c2)C1
active: Potency [3] 68.6 µM | Potency [5] 19.3 µM | Potency [8] 8.94 µM | Potency [9] 31.7 µM | Potency [10] 7.96 µM
inactive: Potency [2] | outcome [12] | Potency [4]

NC(=O)N(O)[C@@H]1COc2cc(OCc3ccccc3)ccc21
inactive: Potency [2] | outcome [12] | Potency [4] | Potency [11]
active: Potency [3] 24.3 µM | Potency [5] 12.2 µM | Potency [13] 10 µM | Potency [8] 5.03 µM | Potency [9] 7.96 µM | Potency [10] 5.03 µM | Potency [14] 2.52 µM

CCc1cccc(N(C)C(N)=Nc2cccc3ccccc23)c1
inactive: Potency [2] | Potency [3] | outcome [12] | Potency [4]

CCn1nc(C)c2c1C(=O)NCC(c1ccc(O)cc1)=N2
inactive: Potency [2] | Potency [3] | outcome [12] | Potency [4] | Potency [13] | Potency [8] | Potency [11]
active: Potency [9] 44.8 µM | Potency [14] 31.7 µM

OCC1CC=CCC1 (centres undefined)
inactive: Potency [1] | Potency [2] | Potency [3] | outcome [12] | Potency [4] | Potency [5] | Potency [9] | Potency [10] | Potency [11] | Potency [14]

CC1=CC(O)CC(C)(C)C1 (centres undefined)
inactive: Potency [2] | Potency [3] | outcome [12] | Potency [4] | Potency [5] | Potency [13] | Potency [9] | Potency [10] | Potency [11] | Potency [14]

CCCCC(CC)COC(=O)COc1ccc(Cl)cc1C (centres undefined)
inactive: Potency [1] | Potency [2] | Potency [3] | outcome [12] | Potency [4] | Potency [5] | Potency [11]
active: Potency [8] 8.94 µM | Potency [10] 12.6 µM | Potency [14] 8.94 µM

Cc1c(C(=O)NN2CCCCC2)nn(-c2ccc(Cl)cc2Cl)c1-c1ccc(Cl)cc1
inactive: Potency [2] | outcome [12] | Potency [6] | Potency [7] | Potency [8] | Potency [10] | Potency [14]
active: Potency [3] 26.6 µM | Potency [11] 2.13 µM

CC(C)C(OC(=O)c1ccccc1)C(C)(C)COC(=O)c1ccccc1 (centres undefined)
inactive: Potency [1] | Potency [2] | Potency [3] | outcome [12] | Potency [4] | Potency [13] | Potency [14]
active: Potency [8] 6.33 µM | Potency [9] 2 µM | Potency [10] 35.6 µM

COC(=O)Nc1nc2ccc(C(=O)c3cccs3)cc2[nH]1
active: Potency [2] 266 nM | Potency [5] 26.6 µM | Potency [13] 38.9 µM | Potency [10] 12.9 µM
inactive: outcome [12] | Potency [4] | Potency [11] | Potency [14]

C=CC(C)=CCC=C(C)C
active: Potency [9] 63.3 µM | Potency [14] 28.3 µM
inactive: Potency [1] | Potency [2] | Potency [3] | outcome [12] | Potency [4] | Potency [13] | Potency [11]

CC(=O)Oc1ccc(C(=C2CCCCC2)c2ccc(OC(C)=O)cc2)cc1
inactive: Potency [1] | Potency [2] | outcome [12] | Potency [4] | Potency [6] | Potency [7] | Potency [10] | Potency [11] | Potency [14]
active: Potency [13] 15.5 µM | Potency [9] 9.77 µM

C[C@@H]1C[C@H]2[C@@H]3CCC4=CC(=O)C=C[C@]4(C)[C@@]3(F)[C@@H](O)C[C@]2(C)[C@@]1(O)C(=O)CO
inactive: Potency [1] | Potency [2] | Potency [3] | outcome [12] | Potency [4] | Potency [11]

O=C(O)c1cccnc1C(=O)O
inactive: Potency [1] | Potency [2] | Potency [3] | outcome [12] | Potency [4] | Potency [5] | Potency [8] | Potency [9] | Potency [10] | Potency [11] | Potency [14]

O=C(NCCCN1CCOCC1)c1ccc(Cl)cc1
inactive: Potency [2] | outcome [12] | Potency [4] | Potency [5] | max activation [15] 4.03% | Potency [6] | Potency [7] | Potency [8] | Potency [9] | Potency [10] | Potency [11] | Potency [14]
active: Potency [13] 2.45 µM

Cc1cc(S(=O)(=O)O)ccc1N=Nc1c(O)ccc2ccccc12
inactive: Potency [2] | outcome [12] | Potency [5] | Potency [11]
active: Potency [1] 24.3 µM | Potency [3] 27.3 µM | Potency [4] 30.6 µM | Potency [8] 20 µM | Potency [9] 31.7 µM | Potency [10] 25.2 µM | Potency [14] 39.9 µM

CCOc1cc(N)c(Cl)cc1C(=O)NCC1CN(Cc2ccc(F)cc2)CCO1 (centres undefined)
active: Potency [5] 5.31 µM | Potency [7] 12.6 µM | Potency [8] 3.47 µM
inactive: Potency [2] | Potency [3] | outcome [12] | Potency [6] | Potency [13]
